Reference: the supplement of paper PMC10849652
The full data set covers some 7,900 targets. This sample favours those with a hit. About 0.6% of all pairs of compound and target were hits.

Legend:
Assay in all cases: log2 fold change, soluble protein after heating vs DMSO (PISA); higher = thermal stabilisation; K562 cells, 10 uM, 30 min; active = over 0.2 and 3.5 SD of the protein, either way, in both replicates (recomputed)
[1] = compound: CC[C@@H]1C(=O)N(C)c2cnc(Nc3ccc(C(=O)NC4CCN(C)CC4)cc3OC)nc2N1C1CCCC1
Outline: (§1)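 K562 cells at 2×10^6 cells/mL were given 10 μM compound for 30 min. Aliquots then went through 3 min of heating across 48°C-58°C, were pooled, and were extracted in PBS with 0.5% NP-40 at 4°C, and the supernatant after 21,000xg for 90 min was quantified by TMTpro 16plex LC-MS/MS with channel sums equalised. Thermal stability relative to control samples, from duplicates, is given as log2 fold change.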

volasertib = compound: CC[C@@H]1C(=O)N(C)c2cnc(Nc3ccc(C(=O)N[C@H]4CC[C@H](N5CCN(CC6CC6)CC5)CC4)cc3OC)nc2N1C(C)C [volasertib]
Outline: as §1

[2] = compound: CC[C@H](C)N1C=C(C2=C(C=C(C=C21)C3=CN=C(C=C3)N4CCNCC4)C(=O)NCC5=C(C=C(NC5=O)C)C)C
Outline: as §1

epoxomicin = compound: CC[C@H](C)[C@@H](C(=O)N[C@@H]([C@@H](C)O)C(=O)N[C@@H](CC(C)C)C(=O)[C@]1(CO1)C)NC(=O)[C@H]([C@@H](C)CC)N(C)C(=O)C [epoxomicin]
Outline: as §1

[3] = compound: CCn1c(C(=O)N(C2CC2)C2CC2)cc2c3c(ncn3C)c(Nc3cc(C)n(C)n3)nc21
Outline: as §1

[4] = compound: CCn1cc(-c2ccnc3[nH]c(-c4cccc(CN(C)C)c4)cc23)c(-c2ccc(NC(=O)N(C)C)cc2)n1
Outline: as §1

[5] = compound: CN(C)CC(=O)Nc1ccc2[nH]c(=O)c3ccccc3c2c1
Outline: as §1

rosiglitazone = compound: CN(CCOC1=CC=C(C=C1)C[C@H]2C(=O)NC(=O)S2)C3=CC=CC=N3 (racemic) [rosiglitazone]
Outline: as §1

[6] = compound: CN1CCC(CNc2ccc3ncc(-c4cccc(OC(F)(F)F)c4)n3n2)CC1
Outline: as §1

sotrastaurin = compound: CN1CCN(c2nc(C3=C(c4c[nH]c5ccccc45)C(=O)NC3=O)c3ccccc3n2)CC1 [sotrastaurin]
Outline: as §1

alvocidib = compound: CN1CC[C@H](c2c(O)cc(O)c3c(=O)cc(-c4ccccc4Cl)oc23)[C@H](O)C1 [alvocidib]
Outline: as §1

Tubastatin A = compound: CN1CCc2c(c3ccccc3n2Cc2ccc(C(=O)NO)cc2)C1 [Tubastatin A]
Outline: as §1

[7] = compound: CNC(=O)C1=CC=CC=C1NC2=NC(=NC=C2Cl)NC3=C(C=C(C=C3)N4CCOCC4)OC
Outline: as §1

defactinib = compound: CNC(=O)c1ccc(Nc2ncc(C(F)(F)F)c(NCc3nccnc3N(C)S(C)(=O)=O)n2)cc1 [defactinib]
Outline: as §1

rucaparib = compound: CNCc1ccc(-c2[nH]c3cc(F)cc4c3c2CCNC4=O)cc1 [rucaparib]
Outline: as §1

encorafenib = compound: COC(=O)N[C@@H](C)CNc1nccc(-c2cn(C(C)C)nc2-c2cc(Cl)cc(NS(C)(=O)=O)c2F)n1 [encorafenib]
Outline: as §1

[8] = compound: COC(=O)[C@H](CCSC)NC(=O)C1=C(C=C(C=C1)NC[C@H](CS)N)C2=CC=CC=C2
Outline: as §1

[9] = compound: CN1C2=C(C3=C1C(=O)N(N=C3)CC4=CC(=CC=C4)N)SC(=C2)S(=O)C
Outline: as §1

saracatinib = compound: CN1CCN(CCOc2cc(OC3CCOCC3)c3c(Nc4c(Cl)ccc5c4OCO5)ncnc3c2)CC1 [saracatinib]
Outline: as §1

[10] = compound: CNc1nc(-c2ccc3c(N)n[nH]c3c2)cc(N2C[C@@H](C(=O)NC3CCCCC3)CC[C@H]2C)n1
Outline: as §1

Measured: log2 fold change

MRPS16 (UniProt Q9Y3D3)
inactive: [1] 0.012 | volasertib -0.088 | [2] 0.018 | epoxomicin 0.041 | [3] 0.047 | [4] -0.116 | [5] 0.046 | rosiglitazone -0.071 | [6] 0.052 | sotrastaurin -0.039 | alvocidib -0.098 | Tubastatin A 0.008 | [7] -0.115 | defactinib 0.043 | rucaparib 0.084 | encorafenib 0.138 | [8] 0

NAT14 (UniProt Q8WUY8)
UniProt Q8WUY8, sequence (Q8WUY8 whole entry, looked up): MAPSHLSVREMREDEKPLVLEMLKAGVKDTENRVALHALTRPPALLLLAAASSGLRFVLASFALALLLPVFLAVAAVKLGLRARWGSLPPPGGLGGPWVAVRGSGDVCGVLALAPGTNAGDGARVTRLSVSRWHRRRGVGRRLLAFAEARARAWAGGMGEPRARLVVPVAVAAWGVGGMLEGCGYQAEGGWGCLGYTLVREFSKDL
inactive: [1] -0.192 | volasertib -0.261 | [2] 0.063 | epoxomicin -0.024 | [3] 0.064 | [5] 0.077 | rosiglitazone 0.095 | [9] -0.107 | saracatinib -0.054 | sotrastaurin 0.068 | alvocidib -0.134 | Tubastatin A -0.02 | [7] 0 | defactinib -0.235 | rucaparib -0.002 | [10] -0.005 | encorafenib 0.002 | [8] 0.163

OXR1 isoform 2 (UniProt Q8N573)
UniProt Q8N573, sequence (Q8N573 whole entry, looked up): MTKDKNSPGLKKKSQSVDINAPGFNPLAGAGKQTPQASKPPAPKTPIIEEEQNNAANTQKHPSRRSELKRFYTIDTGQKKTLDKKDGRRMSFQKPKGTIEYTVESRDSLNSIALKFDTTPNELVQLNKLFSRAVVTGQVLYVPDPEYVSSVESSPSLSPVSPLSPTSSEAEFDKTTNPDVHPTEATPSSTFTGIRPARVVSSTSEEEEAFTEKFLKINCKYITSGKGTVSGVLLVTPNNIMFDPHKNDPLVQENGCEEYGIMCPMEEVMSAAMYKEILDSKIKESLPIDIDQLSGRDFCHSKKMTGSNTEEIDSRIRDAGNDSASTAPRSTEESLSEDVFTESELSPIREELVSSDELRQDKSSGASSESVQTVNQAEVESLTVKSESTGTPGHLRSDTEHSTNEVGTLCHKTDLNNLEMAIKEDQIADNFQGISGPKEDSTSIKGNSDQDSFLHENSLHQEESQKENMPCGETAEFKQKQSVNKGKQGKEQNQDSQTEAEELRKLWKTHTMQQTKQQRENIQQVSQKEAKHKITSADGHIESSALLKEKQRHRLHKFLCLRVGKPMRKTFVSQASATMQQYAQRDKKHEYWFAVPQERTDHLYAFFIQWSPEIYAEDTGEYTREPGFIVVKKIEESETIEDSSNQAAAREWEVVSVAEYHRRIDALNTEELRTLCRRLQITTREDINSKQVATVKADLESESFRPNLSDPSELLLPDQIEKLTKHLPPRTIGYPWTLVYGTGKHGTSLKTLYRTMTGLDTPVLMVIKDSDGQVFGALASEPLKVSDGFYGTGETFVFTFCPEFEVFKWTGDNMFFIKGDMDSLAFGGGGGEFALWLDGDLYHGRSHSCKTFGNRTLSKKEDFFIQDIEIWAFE
inactive: [1] -0.092 | volasertib -0.09 | [2] -0.082 | epoxomicin 0.127 | [4] 0.056 | [5] -0.004 | [9] -0.015 | [6] -0.244 | saracatinib -0.138 | alvocidib 0.051 | Tubastatin A -0.038 | defactinib -0.067 | rucaparib -0.008 | [10] 0.092 | encorafenib -0.022 | [8] 0.047

MUL1 (UniProt Q969V5)
UniProt Q969V5, sequence (Q969V5 whole entry, looked up): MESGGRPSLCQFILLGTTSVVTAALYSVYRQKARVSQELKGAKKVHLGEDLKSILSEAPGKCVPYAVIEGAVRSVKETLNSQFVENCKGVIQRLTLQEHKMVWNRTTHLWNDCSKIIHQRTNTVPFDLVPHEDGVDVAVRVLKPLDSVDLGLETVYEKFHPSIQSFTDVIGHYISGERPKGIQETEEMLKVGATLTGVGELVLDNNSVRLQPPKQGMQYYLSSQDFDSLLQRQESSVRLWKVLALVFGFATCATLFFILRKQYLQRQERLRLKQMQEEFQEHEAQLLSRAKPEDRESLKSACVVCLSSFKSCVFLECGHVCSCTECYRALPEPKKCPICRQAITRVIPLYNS
inactive: [1] 0.061 | volasertib 0 | [2] 0.045 | epoxomicin 0.04 | [3] -0.004 | [4] 0.014 | [5] -0.028 | rosiglitazone 0.052 | [9] -0.004 | [6] -0.115 | saracatinib 0.054 | sotrastaurin 0.079 | alvocidib -0.013 | Tubastatin A 0.047 | [7] 0.056 | defactinib 0.059 | rucaparib 0.072 | [10] -0.018 | encorafenib -0.074 | [8] 0.079

MSL1 (UniProt Q68DK7)
UniProt Q68DK7, sequence (Q68DK7 whole entry, looked up): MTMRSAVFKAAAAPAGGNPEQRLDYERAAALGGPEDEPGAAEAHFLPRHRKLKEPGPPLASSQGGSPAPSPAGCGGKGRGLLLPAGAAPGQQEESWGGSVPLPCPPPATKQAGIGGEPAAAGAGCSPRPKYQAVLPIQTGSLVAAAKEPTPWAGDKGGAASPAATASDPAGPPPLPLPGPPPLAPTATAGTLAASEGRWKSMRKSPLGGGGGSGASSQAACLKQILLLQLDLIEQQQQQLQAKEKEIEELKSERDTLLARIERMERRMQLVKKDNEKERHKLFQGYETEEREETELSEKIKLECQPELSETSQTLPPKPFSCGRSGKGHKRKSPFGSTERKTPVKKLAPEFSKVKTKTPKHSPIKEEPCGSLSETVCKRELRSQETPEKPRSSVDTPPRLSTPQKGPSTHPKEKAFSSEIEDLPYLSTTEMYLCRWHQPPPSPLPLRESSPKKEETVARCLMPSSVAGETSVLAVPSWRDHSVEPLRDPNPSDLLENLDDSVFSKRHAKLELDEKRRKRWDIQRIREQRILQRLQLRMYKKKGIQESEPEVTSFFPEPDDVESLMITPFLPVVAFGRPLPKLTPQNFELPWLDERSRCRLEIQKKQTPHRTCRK
inactive: [1] 0.077 | volasertib 0.002 | [2] -0.19 | epoxomicin 0.007 | [3] -0.161 | [4] -0.26 | [5] -0.087 | rosiglitazone 0.028 | [9] 0.098 | [6] -0.161 | saracatinib -0.026 | sotrastaurin 0.052 | [7] -0.253 | defactinib -0.069 | rucaparib -0.042 | [10] 0.04 | encorafenib -0.088 | [8] -0.017

MRFAP1 (UniProt Q9Y605)
inactive: [1] -0.107 | volasertib -0.386 | [2] 0 | [3] 0.029 | [4] 0.022 | [5] 0.242 | rosiglitazone 0.048 | [9] -0.08 | [6] -0.032 | saracatinib -0.118 | sotrastaurin 0.102 | alvocidib -0.097 | Tubastatin A 0.329 | [7] -0.003 | defactinib -0.051 | rucaparib -0.099 | [10] -0.002 | encorafenib 0.141 | [8] -0.027

MLX (UniProt Q9UH92)
inactive: [1] 0.047 | [2] -0.007 | epoxomicin 0.162 | [3] -0.04 | [4] 0 | rosiglitazone 0.052 | [9] 0.142 | [6] -0.315 | saracatinib -0.171 | sotrastaurin -0.084 | alvocidib -0.037 | Tubastatin A 0.075 | [7] -0.149 | rucaparib -0.169 | [10] 0.004 | encorafenib 0.149
active: volasertib -0.734

NCBP2AS2 (UniProt Q69YL0)
UniProt Q69YL0, sequence (Q69YL0 whole entry, looked up): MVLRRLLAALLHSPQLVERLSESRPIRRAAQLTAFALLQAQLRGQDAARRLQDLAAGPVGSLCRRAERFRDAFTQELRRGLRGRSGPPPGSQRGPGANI
inactive: [1] -0.255 | volasertib -0.193 | [2] -0.1 | [3] 0.027 | [4] 0.026 | [5] -0.072 | rosiglitazone -0.063 | [9] 0.049 | saracatinib 0.056 | sotrastaurin 0.215 | alvocidib -0.004 | Tubastatin A -0.064 | [7] -0.005 | defactinib 0.013 | rucaparib -0.03 | [10] -0.081 | encorafenib 0.031 | [8] 0.031
active: [6] -0.906

MSH6 (UniProt P52701)
UniProt P52701, sequence (P52701 whole entry, looked up): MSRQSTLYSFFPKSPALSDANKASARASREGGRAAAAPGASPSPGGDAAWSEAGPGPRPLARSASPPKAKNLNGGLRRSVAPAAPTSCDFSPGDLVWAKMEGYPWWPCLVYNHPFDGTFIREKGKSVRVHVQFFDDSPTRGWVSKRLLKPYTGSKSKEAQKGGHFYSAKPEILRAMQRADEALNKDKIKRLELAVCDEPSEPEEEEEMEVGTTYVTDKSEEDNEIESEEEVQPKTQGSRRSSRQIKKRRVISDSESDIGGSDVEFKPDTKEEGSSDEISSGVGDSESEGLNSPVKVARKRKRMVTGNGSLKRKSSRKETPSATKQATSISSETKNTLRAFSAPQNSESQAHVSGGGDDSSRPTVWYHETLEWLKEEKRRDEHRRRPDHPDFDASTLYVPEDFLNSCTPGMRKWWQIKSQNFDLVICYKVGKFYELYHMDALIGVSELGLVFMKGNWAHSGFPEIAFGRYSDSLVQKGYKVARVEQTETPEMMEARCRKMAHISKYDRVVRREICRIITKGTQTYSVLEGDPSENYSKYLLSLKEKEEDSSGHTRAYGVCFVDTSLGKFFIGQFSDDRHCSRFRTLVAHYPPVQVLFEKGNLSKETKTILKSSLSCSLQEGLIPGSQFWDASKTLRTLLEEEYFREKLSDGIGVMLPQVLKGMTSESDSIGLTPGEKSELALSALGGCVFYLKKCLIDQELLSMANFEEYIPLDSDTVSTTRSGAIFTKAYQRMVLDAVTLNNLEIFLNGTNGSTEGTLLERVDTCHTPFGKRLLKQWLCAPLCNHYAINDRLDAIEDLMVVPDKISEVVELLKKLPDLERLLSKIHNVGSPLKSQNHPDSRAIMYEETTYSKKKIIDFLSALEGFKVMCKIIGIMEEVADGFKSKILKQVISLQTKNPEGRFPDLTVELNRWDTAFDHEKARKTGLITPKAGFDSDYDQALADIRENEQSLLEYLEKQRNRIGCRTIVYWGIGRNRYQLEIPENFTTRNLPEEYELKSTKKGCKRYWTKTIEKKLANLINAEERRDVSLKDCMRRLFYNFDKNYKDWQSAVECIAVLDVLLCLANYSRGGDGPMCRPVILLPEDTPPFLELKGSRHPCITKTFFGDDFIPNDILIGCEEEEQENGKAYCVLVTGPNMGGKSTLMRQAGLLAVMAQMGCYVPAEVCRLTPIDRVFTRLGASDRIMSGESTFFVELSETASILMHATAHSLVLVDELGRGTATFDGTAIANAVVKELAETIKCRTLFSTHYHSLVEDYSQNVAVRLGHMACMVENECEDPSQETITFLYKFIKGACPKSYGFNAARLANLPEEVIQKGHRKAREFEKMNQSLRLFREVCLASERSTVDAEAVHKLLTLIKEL
inactive: [1] -0.306 | [2] 0.227 | epoxomicin 0.097 | [3] -0.127 | [4] -0.089 | [5] 0.172 | rosiglitazone 0.179 | [9] -0.044 | [6] -0.261 | saracatinib -0.142 | sotrastaurin -0.278 | alvocidib -0.255 | Tubastatin A 0.127 | [7] -0.049 | defactinib -0.379 | rucaparib -0.014 | [10] 0.102 | encorafenib 0.141 | [8] -0.098
active: volasertib -0.683

NPC1L1 (UniProt Q9UHC9)
inactive: [1] -0.029 | volasertib -0.016 | [2] 0.2 | [5] -0.016 | rosiglitazone 0.045 | [9] -0.081 | saracatinib -0.026 | sotrastaurin 0.033 | alvocidib 0.013 | Tubastatin A 0.005 | defactinib -0.093 | rucaparib -0.06 | [10] -0.051 | encorafenib -0.038 | [8] 0.093

OVCA2 (UniProt Q8WZ82)
inactive: [1] -0.352 | volasertib -0.47 | [2] 0.083 | [4] 0.086 | rosiglitazone -0.033 | [6] -0.116 | rucaparib 0.116 | encorafenib -0.052

MON1A (UniProt Q86VX9)
UniProt Q86VX9, sequence (Q86VX9 whole entry, looked up): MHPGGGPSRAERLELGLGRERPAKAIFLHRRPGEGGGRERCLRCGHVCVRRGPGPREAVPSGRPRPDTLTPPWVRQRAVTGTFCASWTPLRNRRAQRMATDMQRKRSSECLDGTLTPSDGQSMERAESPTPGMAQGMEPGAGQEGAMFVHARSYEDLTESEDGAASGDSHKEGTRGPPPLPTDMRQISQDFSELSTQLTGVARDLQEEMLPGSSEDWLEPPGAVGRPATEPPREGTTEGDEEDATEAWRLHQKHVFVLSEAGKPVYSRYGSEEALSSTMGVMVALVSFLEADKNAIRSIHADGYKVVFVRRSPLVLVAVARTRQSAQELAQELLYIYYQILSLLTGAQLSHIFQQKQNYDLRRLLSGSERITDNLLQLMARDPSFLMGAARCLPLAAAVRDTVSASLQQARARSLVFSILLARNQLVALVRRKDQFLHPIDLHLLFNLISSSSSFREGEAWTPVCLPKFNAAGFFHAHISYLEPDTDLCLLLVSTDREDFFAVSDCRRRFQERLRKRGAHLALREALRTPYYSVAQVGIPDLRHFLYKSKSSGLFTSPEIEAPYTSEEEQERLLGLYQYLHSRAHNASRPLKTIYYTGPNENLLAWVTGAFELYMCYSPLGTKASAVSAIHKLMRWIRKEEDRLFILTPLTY
inactive: [1] -0.11 | volasertib -0.012 | [2] -0.141 | epoxomicin -0.101 | [3] 0.004 | [4] 0.003 | rosiglitazone 0.134 | [9] 0.032 | [6] -0.041 | saracatinib 0.013 | sotrastaurin 0.058 | Tubastatin A 0.047 | [7] -0.103 | rucaparib -0.023 | [10] 0.029 | encorafenib 0.253

NKAP (UniProt Q8N5F7)
inactive: [1] 0.026 | volasertib -0.3 | [2] 0.082 | epoxomicin -0.109 | [3] -0.028 | [4] 0.092 | [5] 0.052 | rosiglitazone 0.024 | [9] -0.025 | [6] -0.164 | saracatinib 0.067 | alvocidib -0.142 | Tubastatin A 0.093 | [7] -0.296 | defactinib 0.092 | rucaparib 0.055 | [10] 0.085 | encorafenib 0.149 | [8] 0.039

NME7 (UniProt Q9Y5B8)
active: volasertib -0.358
inactive: [1] -0.014 | epoxomicin -0.072 | [3] -0.033 | [4] -0.044 | [5] -0.045 | rosiglitazone 0.104 | [9] 0.014 | [6] -0.314 | saracatinib -0.109 | sotrastaurin -0.017 | alvocidib -0.117 | Tubastatin A 0.054 | [7] 0.016 | defactinib -0.047 | rucaparib 0.006 | [10] -0.001 | encorafenib 0.086 | [8] -0.006

MLST8 (UniProt Q9BVC4)
inactive: [1] -0.22 | [2] 0.05 | epoxomicin -0.02 | [3] -0.099 | [5] 0.109 | rosiglitazone -0.029 | [9] -0.016 | saracatinib -0.124 | sotrastaurin -0.003 | alvocidib -0.034 | Tubastatin A 0.124 | [7] -0.116 | defactinib -0.092 | rucaparib 0.099 | [10] 0.014 | encorafenib 0.101 | [8] -0.106
active: volasertib -0.353

MPHOSPH10 (UniProt O00566)
UniProt O00566, sequence (O00566 whole entry, looked up): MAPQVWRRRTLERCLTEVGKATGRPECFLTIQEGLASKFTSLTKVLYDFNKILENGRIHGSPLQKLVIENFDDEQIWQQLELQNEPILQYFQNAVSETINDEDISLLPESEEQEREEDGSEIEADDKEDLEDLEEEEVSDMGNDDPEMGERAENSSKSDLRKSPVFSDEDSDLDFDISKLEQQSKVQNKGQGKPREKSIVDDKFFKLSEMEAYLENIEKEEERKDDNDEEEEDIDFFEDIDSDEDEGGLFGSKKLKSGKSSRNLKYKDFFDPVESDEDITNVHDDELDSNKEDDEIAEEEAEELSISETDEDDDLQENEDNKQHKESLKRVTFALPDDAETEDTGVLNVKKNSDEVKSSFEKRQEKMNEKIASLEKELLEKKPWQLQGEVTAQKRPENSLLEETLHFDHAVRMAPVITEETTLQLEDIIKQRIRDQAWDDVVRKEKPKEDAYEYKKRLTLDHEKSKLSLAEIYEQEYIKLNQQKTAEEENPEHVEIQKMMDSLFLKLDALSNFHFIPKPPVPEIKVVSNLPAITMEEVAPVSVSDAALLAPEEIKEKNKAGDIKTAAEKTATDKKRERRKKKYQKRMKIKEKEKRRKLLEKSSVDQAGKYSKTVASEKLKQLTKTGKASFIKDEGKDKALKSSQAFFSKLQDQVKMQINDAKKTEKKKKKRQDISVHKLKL
inactive: [1] 0.099 | volasertib -0.155 | [2] 0.084 | epoxomicin -0.26 | [3] -0.028 | [4] 0.182 | [5] -0.012 | rosiglitazone 0.089 | [9] 0.314 | [6] 0.133 | saracatinib -0.123 | sotrastaurin -0.061 | alvocidib 0.086 | Tubastatin A 0.098 | [7] -0.023 | defactinib 0.11 | rucaparib 0.229 | [10] -0.081 | encorafenib 0.214 | [8] 0.045

MRPL34 (UniProt Q9BQ48)
inactive: [1] 0.061 | volasertib 0.029 | [2] -0.007 | epoxomicin -0.042 | [3] -0.042 | [4] 0.109 | [5] -0.065 | rosiglitazone -0.028 | [9] 0.232 | [6] 0.048 | saracatinib -0.09 | sotrastaurin 0 | alvocidib 0.117 | Tubastatin A 0.119 | [7] 0.086 | defactinib 0.138 | rucaparib 0.101 | [10] 0.169 | encorafenib 0.055 | [8] 0.035

NDUFB1 (UniProt O75438)
UniProt O75438, sequence (O75438 whole entry, looked up): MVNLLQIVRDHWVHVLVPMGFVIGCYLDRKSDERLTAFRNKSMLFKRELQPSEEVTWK
active: epoxomicin 0.396 | [6] 0.282
inactive: [1] -0.004 | volasertib -0.08 | [2] -0.099 | [3] -0.026 | [4] -0.102 | [5] 0.006 | rosiglitazone 0.009 | sotrastaurin 0.015 | alvocidib -0.042 | Tubastatin A -0.09 | [7] -0.01 | defactinib -0.021 | rucaparib -0.035 | encorafenib 0.001 | [8] 0.034
